Data reported in the supplement of paper PMC11732987, “Enantioselective OTUD7B fragment discovery through chemoproteomics screening and high-throughput optimisation” (Communications Chemistry, 2025).

What was measured:
Assay in all cases: log2 ratio of Biotin-Ahx-Ub-VS probe labelling (fragment/DMSO); higher = less target engagement (more negative = stronger competition), active = hit call of the paper (q ≤ 0.05, log2 ratio ≤ -1)
Details in all cases: compound concentration: 200 uM; treatment time: 3 h
USP42 = molecular target: T1, USP42 (UniProt Q9H9J4)
T1 sequence (whole entry): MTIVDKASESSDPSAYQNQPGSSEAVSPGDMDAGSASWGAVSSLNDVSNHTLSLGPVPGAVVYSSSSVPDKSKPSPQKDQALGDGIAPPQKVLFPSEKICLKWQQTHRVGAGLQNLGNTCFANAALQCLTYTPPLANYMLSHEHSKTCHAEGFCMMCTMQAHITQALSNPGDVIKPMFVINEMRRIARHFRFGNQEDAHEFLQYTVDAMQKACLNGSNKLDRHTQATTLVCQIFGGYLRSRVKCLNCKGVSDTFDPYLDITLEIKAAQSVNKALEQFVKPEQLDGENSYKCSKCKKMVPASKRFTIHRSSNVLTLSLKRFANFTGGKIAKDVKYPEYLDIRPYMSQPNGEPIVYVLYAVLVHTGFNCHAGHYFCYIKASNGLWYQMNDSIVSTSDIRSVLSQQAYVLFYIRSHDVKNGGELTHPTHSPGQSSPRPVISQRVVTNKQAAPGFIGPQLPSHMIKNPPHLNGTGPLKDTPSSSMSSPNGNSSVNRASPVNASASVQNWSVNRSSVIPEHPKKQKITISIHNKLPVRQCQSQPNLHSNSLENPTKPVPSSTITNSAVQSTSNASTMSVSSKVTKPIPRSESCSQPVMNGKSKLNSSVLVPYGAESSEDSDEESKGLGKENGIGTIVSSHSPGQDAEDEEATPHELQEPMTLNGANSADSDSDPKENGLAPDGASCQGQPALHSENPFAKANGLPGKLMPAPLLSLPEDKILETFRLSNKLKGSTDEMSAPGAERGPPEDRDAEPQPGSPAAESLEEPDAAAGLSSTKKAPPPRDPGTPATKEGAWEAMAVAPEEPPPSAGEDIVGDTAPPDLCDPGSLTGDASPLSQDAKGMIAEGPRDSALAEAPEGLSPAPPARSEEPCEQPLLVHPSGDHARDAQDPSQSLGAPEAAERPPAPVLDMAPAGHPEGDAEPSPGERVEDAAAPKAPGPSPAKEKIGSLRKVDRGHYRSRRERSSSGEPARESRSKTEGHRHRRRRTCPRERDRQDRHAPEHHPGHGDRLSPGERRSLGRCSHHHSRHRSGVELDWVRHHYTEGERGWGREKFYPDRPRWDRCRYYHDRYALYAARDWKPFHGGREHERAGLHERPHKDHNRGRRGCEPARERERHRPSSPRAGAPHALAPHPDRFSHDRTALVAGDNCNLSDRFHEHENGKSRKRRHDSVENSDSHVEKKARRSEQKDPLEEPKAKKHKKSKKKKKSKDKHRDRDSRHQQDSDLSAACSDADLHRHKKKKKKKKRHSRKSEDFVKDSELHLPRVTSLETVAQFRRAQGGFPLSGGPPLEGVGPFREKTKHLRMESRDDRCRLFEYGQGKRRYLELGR
Outline: (§1)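 Using Biotin-Ahx-Ub-VS at 0.5 µM final for 1 h, DUBs were labelled in HEK293T lysate (495 µg per sample) that had first been treated in triplicate with fragment at 200 µM or vehicle for 3 h. NeutrAvidin enrichment, LysC and trypsin digestion and diaPASEF LC-MS/MS followed. Spectronaut label-free quantities were global-median-normalised. Values are average log2 fragment/vehicle ratios by unpaired t-test, using proteins with ≥2 unique peptides.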

USP46 = USP46 (UniProt P62068)
Outline: as §1

USP47 = molecular target: T2, USP47 (UniProt Q96K76)
T2 sequence (whole entry): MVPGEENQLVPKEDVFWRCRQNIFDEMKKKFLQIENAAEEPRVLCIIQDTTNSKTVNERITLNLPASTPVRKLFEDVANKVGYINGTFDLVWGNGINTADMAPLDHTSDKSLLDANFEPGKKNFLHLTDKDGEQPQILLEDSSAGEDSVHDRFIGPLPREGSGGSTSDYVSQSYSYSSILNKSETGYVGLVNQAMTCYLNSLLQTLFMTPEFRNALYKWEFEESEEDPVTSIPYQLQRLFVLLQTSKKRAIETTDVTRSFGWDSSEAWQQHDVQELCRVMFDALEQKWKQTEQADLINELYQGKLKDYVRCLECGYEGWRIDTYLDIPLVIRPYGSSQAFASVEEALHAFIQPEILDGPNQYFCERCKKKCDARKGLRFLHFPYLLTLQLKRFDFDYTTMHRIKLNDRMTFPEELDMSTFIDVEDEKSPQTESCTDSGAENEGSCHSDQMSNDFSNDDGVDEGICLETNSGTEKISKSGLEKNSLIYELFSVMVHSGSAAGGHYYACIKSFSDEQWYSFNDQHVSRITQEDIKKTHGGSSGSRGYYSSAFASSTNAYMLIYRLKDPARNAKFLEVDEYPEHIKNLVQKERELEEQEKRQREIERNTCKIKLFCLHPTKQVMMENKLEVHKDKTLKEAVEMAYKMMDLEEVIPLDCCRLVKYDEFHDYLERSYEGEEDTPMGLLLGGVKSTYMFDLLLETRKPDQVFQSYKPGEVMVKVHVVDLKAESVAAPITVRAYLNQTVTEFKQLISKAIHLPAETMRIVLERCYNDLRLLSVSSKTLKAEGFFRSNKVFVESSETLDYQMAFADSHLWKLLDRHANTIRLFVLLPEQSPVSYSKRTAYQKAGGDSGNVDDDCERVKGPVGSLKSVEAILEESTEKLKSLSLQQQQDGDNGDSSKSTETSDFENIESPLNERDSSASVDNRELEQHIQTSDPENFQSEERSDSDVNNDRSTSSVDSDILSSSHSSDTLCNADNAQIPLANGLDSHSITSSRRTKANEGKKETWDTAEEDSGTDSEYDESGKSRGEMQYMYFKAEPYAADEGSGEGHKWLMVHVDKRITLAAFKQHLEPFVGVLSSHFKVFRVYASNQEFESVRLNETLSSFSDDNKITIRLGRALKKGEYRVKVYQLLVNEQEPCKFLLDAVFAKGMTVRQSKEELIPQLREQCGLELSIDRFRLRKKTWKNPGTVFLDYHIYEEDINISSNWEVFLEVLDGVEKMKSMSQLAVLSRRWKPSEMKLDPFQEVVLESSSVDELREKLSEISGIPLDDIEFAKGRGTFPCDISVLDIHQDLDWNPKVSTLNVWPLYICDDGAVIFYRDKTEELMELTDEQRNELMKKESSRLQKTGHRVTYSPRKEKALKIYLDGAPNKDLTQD
Outline: as §1

USP48 = molecular target: T3, USP48 (UniProt Q86UV5)
T3 sequence (whole entry): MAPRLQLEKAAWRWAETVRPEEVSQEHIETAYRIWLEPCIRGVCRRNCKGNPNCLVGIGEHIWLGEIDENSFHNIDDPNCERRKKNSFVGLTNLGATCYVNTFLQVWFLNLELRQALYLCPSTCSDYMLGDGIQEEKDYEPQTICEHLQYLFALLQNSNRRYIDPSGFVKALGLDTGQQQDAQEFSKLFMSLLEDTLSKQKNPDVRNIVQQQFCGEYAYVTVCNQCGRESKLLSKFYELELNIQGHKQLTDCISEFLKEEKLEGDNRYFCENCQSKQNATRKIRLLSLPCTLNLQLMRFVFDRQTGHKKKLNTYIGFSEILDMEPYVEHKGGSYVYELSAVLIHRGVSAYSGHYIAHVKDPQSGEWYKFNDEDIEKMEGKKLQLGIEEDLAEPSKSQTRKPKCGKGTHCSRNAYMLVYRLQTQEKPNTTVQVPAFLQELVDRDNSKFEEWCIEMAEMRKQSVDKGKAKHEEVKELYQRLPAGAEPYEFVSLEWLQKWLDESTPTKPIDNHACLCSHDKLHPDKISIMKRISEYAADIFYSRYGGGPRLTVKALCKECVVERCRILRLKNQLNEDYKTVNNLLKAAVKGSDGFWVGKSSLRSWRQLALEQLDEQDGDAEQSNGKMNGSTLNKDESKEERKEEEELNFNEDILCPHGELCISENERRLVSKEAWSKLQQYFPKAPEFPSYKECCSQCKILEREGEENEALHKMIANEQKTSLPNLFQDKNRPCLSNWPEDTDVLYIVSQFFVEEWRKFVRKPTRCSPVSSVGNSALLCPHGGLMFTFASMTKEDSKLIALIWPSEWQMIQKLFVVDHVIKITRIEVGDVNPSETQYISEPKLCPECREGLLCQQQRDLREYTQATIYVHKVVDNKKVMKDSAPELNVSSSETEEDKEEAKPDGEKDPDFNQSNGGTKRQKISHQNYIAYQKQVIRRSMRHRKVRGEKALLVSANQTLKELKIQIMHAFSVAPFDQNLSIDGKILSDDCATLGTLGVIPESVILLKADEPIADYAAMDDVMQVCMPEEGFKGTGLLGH
Outline: as §1

USP5 = molecular target: T4, USP5 (UniProt P45974)
T4 sequence (whole entry): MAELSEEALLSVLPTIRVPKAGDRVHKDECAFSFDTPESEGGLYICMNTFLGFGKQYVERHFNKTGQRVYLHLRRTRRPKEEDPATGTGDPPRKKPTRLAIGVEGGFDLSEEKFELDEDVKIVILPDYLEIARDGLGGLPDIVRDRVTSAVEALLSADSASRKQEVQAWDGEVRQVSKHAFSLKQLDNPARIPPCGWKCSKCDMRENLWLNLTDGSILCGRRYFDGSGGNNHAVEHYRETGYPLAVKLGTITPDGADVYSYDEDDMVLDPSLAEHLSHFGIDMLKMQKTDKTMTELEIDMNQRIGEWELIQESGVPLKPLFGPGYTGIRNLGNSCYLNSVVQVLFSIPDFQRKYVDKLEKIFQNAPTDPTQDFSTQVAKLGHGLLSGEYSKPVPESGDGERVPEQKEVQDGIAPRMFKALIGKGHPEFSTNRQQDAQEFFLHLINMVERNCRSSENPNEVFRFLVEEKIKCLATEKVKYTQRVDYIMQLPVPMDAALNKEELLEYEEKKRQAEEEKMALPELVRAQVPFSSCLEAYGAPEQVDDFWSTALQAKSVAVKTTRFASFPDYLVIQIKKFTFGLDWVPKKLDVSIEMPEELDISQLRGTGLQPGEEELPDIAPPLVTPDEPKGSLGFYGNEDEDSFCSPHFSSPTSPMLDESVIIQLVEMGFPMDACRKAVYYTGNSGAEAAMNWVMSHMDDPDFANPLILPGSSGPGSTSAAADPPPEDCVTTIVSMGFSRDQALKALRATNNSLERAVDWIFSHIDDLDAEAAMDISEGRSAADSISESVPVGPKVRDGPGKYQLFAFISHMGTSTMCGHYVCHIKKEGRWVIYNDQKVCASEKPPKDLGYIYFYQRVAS
Outline: as §1

USP54 = USP54 (UniProt Q70EL1)
Outline: as §1

USP7 = USP7 (UniProt Q93009)
Outline: as §1

USP8 = molecular target: T5, USP8 (UniProt P40818)
T5 sequence (whole entry): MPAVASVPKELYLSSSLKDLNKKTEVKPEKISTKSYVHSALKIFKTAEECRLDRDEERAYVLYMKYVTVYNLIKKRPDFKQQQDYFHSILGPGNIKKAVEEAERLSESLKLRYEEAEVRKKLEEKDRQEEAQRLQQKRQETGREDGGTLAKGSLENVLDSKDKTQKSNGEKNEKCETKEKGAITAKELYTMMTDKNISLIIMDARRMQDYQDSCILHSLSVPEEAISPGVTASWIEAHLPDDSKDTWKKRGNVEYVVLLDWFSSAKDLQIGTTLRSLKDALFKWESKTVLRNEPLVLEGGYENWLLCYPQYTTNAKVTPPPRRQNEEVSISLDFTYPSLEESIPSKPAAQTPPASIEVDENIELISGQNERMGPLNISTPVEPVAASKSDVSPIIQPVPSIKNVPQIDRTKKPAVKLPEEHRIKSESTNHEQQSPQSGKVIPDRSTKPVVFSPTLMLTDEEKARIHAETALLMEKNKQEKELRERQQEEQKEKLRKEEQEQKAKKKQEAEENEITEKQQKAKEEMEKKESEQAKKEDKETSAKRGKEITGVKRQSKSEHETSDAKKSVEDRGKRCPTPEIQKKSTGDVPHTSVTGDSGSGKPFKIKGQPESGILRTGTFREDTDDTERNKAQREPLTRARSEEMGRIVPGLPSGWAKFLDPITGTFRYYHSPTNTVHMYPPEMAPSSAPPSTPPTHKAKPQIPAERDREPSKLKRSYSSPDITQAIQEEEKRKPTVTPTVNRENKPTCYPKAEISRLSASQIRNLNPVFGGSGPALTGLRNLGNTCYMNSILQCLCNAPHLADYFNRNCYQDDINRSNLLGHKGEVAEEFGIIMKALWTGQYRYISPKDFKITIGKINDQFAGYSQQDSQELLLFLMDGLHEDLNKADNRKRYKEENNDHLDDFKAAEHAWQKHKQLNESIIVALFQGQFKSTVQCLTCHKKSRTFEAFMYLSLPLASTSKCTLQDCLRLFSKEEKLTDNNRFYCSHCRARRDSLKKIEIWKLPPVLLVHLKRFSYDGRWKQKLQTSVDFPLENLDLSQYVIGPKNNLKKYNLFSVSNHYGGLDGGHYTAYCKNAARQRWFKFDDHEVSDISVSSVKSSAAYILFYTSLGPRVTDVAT
Outline: as §1

USP9X = USP9X (UniProt Q93008)
Outline: as §1

UniProt O00487 = molecular target: UniProt O00487
Outline: as §1

Measured: log2 ratio of Biotin-Ahx-Ub-VS probe labelling

USP46, sequence (P62068 whole entry): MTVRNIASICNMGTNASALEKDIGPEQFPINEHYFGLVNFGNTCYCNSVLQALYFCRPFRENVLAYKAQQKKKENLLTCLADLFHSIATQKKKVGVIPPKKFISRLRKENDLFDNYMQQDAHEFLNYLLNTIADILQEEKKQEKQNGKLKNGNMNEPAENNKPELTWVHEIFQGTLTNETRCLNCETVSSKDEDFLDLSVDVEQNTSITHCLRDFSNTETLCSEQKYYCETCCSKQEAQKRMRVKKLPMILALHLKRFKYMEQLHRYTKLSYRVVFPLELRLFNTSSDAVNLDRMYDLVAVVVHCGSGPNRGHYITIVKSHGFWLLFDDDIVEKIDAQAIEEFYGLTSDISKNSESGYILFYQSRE
USP9X, sequence (Q93008 whole entry): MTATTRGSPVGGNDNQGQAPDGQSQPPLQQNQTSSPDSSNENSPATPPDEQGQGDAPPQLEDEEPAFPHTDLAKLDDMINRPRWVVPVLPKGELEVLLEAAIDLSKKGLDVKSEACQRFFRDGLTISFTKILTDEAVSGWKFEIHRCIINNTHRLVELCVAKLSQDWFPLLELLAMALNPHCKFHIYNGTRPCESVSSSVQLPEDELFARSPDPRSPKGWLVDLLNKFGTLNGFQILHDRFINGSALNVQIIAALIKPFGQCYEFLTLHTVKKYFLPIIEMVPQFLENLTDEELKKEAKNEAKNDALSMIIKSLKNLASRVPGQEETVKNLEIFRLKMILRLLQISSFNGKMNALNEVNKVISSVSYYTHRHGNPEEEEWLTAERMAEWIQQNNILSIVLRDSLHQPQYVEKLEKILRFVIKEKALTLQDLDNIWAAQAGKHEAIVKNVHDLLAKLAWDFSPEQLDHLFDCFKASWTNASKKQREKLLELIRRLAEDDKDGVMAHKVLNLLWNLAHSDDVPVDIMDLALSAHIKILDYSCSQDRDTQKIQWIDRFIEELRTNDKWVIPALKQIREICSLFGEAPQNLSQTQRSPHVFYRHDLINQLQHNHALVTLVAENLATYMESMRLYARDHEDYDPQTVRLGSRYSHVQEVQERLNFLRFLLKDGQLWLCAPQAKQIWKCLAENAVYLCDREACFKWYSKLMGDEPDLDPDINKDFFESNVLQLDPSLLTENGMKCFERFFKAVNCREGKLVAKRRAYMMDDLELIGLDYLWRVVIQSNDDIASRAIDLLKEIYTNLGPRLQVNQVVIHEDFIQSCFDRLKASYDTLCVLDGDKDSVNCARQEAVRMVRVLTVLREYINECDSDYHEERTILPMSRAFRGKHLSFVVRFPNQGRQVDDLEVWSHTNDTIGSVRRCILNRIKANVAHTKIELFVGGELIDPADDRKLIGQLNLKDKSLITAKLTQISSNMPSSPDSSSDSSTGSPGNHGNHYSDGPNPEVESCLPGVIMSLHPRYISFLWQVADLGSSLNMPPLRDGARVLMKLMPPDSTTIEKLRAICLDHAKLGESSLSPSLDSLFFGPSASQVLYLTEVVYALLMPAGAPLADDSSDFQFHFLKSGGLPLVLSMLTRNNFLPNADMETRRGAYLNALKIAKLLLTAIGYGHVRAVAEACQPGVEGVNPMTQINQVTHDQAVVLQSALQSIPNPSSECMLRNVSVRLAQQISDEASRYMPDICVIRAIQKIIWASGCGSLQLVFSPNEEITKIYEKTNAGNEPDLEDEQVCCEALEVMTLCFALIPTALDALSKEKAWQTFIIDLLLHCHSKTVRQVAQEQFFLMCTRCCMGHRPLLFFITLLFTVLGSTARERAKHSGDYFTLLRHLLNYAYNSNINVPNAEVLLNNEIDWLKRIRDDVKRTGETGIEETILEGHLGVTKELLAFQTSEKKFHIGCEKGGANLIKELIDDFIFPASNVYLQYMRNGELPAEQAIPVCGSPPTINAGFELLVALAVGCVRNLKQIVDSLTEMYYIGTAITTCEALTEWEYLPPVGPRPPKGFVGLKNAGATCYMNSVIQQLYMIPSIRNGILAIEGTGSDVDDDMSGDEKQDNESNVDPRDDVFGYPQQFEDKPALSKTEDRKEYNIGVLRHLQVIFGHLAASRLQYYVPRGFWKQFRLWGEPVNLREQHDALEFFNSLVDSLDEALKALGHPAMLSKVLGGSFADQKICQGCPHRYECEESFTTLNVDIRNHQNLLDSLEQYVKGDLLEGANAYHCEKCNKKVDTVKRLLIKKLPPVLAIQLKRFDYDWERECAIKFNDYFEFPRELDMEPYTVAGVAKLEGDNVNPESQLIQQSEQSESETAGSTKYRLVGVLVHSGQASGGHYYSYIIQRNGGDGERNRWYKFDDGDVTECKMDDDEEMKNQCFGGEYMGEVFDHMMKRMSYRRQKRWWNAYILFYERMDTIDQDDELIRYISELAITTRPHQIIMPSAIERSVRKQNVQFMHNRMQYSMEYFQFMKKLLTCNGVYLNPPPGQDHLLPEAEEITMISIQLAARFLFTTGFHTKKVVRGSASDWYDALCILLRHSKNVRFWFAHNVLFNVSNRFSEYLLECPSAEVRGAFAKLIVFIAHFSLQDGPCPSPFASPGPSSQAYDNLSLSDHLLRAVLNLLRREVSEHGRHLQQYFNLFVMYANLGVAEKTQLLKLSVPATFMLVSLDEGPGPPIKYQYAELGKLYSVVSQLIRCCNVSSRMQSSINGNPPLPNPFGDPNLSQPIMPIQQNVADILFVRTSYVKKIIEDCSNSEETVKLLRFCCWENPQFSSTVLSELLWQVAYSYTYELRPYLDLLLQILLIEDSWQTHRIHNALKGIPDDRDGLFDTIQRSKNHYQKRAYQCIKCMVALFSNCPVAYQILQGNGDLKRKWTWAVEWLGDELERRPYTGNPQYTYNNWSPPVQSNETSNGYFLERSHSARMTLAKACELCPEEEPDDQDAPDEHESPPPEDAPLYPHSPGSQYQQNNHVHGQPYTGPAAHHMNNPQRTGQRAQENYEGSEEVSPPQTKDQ
USP7, sequence (Q93009 whole entry, looked up): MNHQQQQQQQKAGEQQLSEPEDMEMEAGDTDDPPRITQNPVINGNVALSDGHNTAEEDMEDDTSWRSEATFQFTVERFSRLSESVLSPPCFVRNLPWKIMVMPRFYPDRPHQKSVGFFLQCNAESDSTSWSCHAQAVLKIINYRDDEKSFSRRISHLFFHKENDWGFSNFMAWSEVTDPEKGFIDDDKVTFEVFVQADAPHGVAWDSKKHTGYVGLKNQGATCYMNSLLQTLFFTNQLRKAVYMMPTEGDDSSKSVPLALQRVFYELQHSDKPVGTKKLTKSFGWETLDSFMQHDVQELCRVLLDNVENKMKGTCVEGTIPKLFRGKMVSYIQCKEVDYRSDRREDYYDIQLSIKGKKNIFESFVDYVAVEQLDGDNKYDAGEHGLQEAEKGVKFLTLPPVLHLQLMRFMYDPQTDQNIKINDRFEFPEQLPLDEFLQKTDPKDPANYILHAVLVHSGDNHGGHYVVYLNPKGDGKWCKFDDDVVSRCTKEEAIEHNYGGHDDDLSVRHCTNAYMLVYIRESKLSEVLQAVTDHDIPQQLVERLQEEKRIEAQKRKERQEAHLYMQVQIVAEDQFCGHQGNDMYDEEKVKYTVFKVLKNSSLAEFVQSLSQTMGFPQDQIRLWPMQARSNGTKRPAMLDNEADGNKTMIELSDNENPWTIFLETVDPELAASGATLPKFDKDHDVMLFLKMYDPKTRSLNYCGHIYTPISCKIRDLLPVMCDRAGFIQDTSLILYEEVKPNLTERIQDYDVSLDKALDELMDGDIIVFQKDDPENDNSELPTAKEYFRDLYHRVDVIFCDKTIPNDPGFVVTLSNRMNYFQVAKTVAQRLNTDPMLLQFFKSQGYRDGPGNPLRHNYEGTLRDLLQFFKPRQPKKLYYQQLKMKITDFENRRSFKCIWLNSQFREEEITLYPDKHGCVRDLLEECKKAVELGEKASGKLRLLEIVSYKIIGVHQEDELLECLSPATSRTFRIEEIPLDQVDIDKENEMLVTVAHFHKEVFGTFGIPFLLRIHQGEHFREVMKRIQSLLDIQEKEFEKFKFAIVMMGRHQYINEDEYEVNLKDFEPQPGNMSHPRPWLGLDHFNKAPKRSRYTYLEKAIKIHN
UniProt O00487, sequence (O00487 whole entry): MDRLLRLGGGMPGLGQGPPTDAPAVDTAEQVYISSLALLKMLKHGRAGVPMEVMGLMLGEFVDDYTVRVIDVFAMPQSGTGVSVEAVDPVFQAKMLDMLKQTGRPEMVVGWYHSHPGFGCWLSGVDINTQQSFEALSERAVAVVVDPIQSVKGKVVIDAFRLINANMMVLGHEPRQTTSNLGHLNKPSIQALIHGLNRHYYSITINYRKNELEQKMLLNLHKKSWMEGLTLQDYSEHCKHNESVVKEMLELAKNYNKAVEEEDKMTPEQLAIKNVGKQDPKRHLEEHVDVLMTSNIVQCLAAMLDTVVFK

Cl.O=C(CCl)NCCc1ncc(F)cc1F
inactive: USP42 -0.132 | USP46 -0.0594 | USP47 0.122 | USP48 -0.466 | USP5 -0.0776 | USP54 -0.439 | USP7 -0.34 | USP8 -0.607 | USP9X -0.419 | UniProt O00487 -0.24
